{
  "source": "the supplement of paper PMC6897291",
  "note": "Where a name gives a salt, the structure may show the parent alone.",
  "data": [
    {"test_system": "RIVA", "test": "growth inhibition by drug alone (1 - RLU/untreated control) (fraction); higher = stronger inhibition", "details": "100 nM; time (day): 3; 177Lu-lilotomab satetraxetan 0 ug/ml", "how_it_was_run": "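Compound doses on the pre-printed Selleck Cambridge Cancer Compound library plates were 10/100 nM for RIVA cells and 10/1,000 nM for U-2932 cells, seeded at 3,000 cells/well. Before seeding, cells were washed after 18 h with or without a radiolabelled anti-CD37 antibody conjugate (~600 MBq/mg; 0.5 µg/ml RIVA, 1 µg/ml U-2932). Growth inhibition was derived from RealTime-Glo luminescence relative to untreated no-drug control wells. Readings were taken daily starting on day 3, each after 1 h at 37°C, and each well's RLU was divided by the mean of 48 such wells per plate and subtracted from 1.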", "values": [
      {"smiles": "Nc1nc2[nH]cc(CCc3ccc(C(=O)N[C@@H](CCC(=O)O)C(=O)O)cc3)c2c(=O)[nH]1", "note": "[Pemetrexed]", "growth inhibition by drug alone": -0.293},
      {"smiles": "COc1cc2nccc(Oc3ccc(NC(=O)Nc4cc(C)on4)c(Cl)c3)c2cc1OC", "note": "[Tivozanib (AV-951)]", "growth inhibition by drug alone": 0.0881},
      {"smiles": "CCC(=O)N1CCN(c2ccc(-n3c(=O)ccc4cnc5ccc(-c6cnc7ccccc7c6)cc5c43)cc2C(F)(F)F)CC1", "note": "[Torin 1]", "growth inhibition by drug alone": 0.409},
      {"smiles": "COc1cccc2c1C(=O)c1c(O)c3c(c(O)c1C2=O)C[C@@](O)(C(=O)CO)C[C@@H]3O[C@H]1C[C@H](N)[C@@H](O)[C@H](C)O1", "note": "[Epirubicin Hydrochloride]", "growth inhibition by drug alone": 0.436},
      {"smiles": "Clc1ccc(Nc2nnc(Cc3ccncc3)c3ccccc23)cc1", "note": "[Vatalanib dihydrochloride (PTK787)]", "growth inhibition by drug alone": -0.0903},
      {"smiles": "COc1cc2nccc(Oc3ccc(NC(=O)C4(C(=O)Nc5ccc(F)cc5)CC4)cc3)c2cc1OC", "note": "[XL-184 free base (Cabozantinib)]", "growth inhibition by drug alone": -0.233},
      {"smiles": "C[C@@H](O[C@H]1OCCN(Cc2n[nH]c(=O)[nH]2)[C@H]1c1ccc(F)cc1)c1cc(C(F)(F)F)cc(C(F)(F)F)c1", "note": "[Aprepitant (MK-0869)]", "growth inhibition by drug alone": -0.233},
      {"smiles": "COc1cc2c(cc1O)CC[C@@H]1[C@@H]2CC[C@]2(C)[C@@H](O)CC[C@@H]12", "note": "[2-Methoxyestradiol]", "growth inhibition by drug alone": -0.594},
      {"smiles": "CNCc1ccc(-c2[nH]c3cc(F)cc4c3c2CCNC4=O)cc1", "growth inhibition by drug alone": -0.0509},
      {"smiles": "CC[C@@]1(O)C(=O)OCc2c1cc1n(c2=O)Cc2cc3c(CN(C)C)c(O)ccc3nc2-1", "note": "[Topotecan HCl]", "growth inhibition by drug alone": 0.689},
      {"smiles": "Nc1cc(C(F)(F)F)c(-c2cc(N3CCOCC3)nc(N3CCOCC3)n2)cn1", "growth inhibition by drug alone": -0.244},
      {"smiles": "CC(C)(C)c1ccc(S(=O)(=O)/C=C/C#N)cc1", "growth inhibition by drug alone": -0.0892},
      {"smiles": "C[C@]1(c2nc3c(C(N)=O)cccc3[nH]2)CCCN1", "note": "[ABT-888 (Veliparib)]", "growth inhibition by drug alone": -0.198},
      {"smiles": "Cc1ccc(NC(=O)c2ccc(CN3CC[C@H](N(C)C)C3)c(C(F)(F)F)c2)cc1Nc1nccc(-c2cncnc2)n1", "note": "[Bafetinib (INNO-406)]", "growth inhibition by drug alone": -0.279},
      {"smiles": "C[C@]12CC[C@@H]3c4ccc(O)cc4CC[C@H]3[C@@H]1CCC2=O", "note": "[Estrone]", "growth inhibition by drug alone": -0.445},
      {"smiles": "O=C(c1ccc(OCCN2CCCCC2)cc1)c1c(-c2ccc(O)cc2)sc2cc(O)ccc12", "note": "[Evista (Raloxifene Hydrochloride)]", "growth inhibition by drug alone": -0.0542},
      {"smiles": "CCN(CC)CCNC(=O)c1c(C)[nH]c(/C=C2\\C(=O)Nc3ccc(F)cc32)c1C", "note": "[Sunitinib Malate (Sutent)]", "growth inhibition by drug alone": -0.295},
      {"smiles": "CCOc1ccc(Nc2nc(-c3c(C)nc4ccccn34)cs2)cc1", "growth inhibition by drug alone": 0.931},
      {"smiles": "C=CC(=O)N1CCC[C@@H](n2nc(-c3ccc(Oc4ccccc4)cc3)c3c(N)ncnc32)C1", "growth inhibition by drug alone": 0.897},
      {"smiles": "CS(=O)(=O)c1cccc(CNc2nc(Nc3ccc4c(c3)CCC(=O)N4)ncc2C(F)(F)F)c1", "growth inhibition by drug alone": -0.0969},
      {"smiles": "CC(NC(=O)c1ccccc1/N=C/c1c(O)ccc2ccccc12)c1ccccc1", "note": "(stereo not drawn) [Sirtinol]", "growth inhibition by drug alone": -0.00236},
      {"smiles": "CN(Cc1cnc2nc(N)nc(N)c2n1)c1ccc(C(=O)N[C@@H](CCC(=O)O)C(=O)O)cc1", "note": "[Abitrexate (Methotrexate)]", "growth inhibition by drug alone": -0.038},
      {"smiles": "OCCn1cc(-c2cnc3nnn(Cc4ccc5ncccc5c4)c3n2)cn1", "growth inhibition by drug alone": -0.319},
      {"smiles": "COc1cc(Nc2ncc(F)c(Nc3ccc4c(n3)NC(=O)C(C)(C)O4)n2)cc(OC)c1OC", "note": "[R406(free base)]", "growth inhibition by drug alone": -0.368},
      {"smiles": "COc1cccc2c1C(=O)c1c(O)c3c(c(O)c1C2=O)C[C@@](O)(C(=O)CO)C[C@@H]3O[C@H]1C[C@H](N)[C@H](O)[C@H](C)O1", "note": "[Doxorubicin (Adriamycin)]", "growth inhibition by drug alone": 0.62},
      {"smiles": "CN(NC(=O)CC(=O)NN(C)C(=S)c1ccccc1)C(=S)c1ccccc1", "note": "[Elesclomol]", "growth inhibition by drug alone": 0.976},
      {"smiles": "CN(C)CCOc1ccc(/C(=C(/CCCl)c2ccccc2)c2ccccc2)cc1", "note": "[Toremifene Citrate (Fareston, Acapodene)]", "growth inhibition by drug alone": 0.0631},
      {"smiles": "CN1CCN(CCOc2cc(OC3CCOCC3)c3c(Nc4c(Cl)ccc5c4OCO5)ncnc3c2)CC1", "note": "[Saracatinib (AZD0530)]", "growth inhibition by drug alone": -0.52},
      {"smiles": "CC(C)C[C@H](NC(=O)[C@H](Cc1ccccc1)NC(=O)c1cnccn1)B(O)O", "note": "[Bortezomib (Velcade)]", "growth inhibition by drug alone": 0.978},
      {"smiles": "Cn1cncc1[C@@](N)(c1ccc(Cl)cc1)c1ccc2c(c1)c(-c1cccc(Cl)c1)cc(=O)n2C", "note": "[Tipifarnib (Zarnestra)]", "growth inhibition by drug alone": -0.0203},
      {"smiles": "COC(=O)c1ccc2c(C(=Nc3ccc(N(C)C(=O)CN4CCN(C)CC4)cc3)c3ccccc3)c(O)[nH]c2c1", "note": "[BIBF1120 (Vargatef)]", "growth inhibition by drug alone": -0.285},
      {"smiles": "CC[C@@H]1/C=C(\\C)C[C@H](C)C[C@H](OC)[C@H]2O[C@@](O)(C(=O)C(=O)N3CCCC[C@H]3C(=O)O[C@H](/C(C)=C/[C@@H]3CC[C@H](Cl)[C@H](OC)C3)[C@H](C)[C@@H](O)CC1=O)[C@H](C)C[C@@H]2OC", "note": "[Pimecrolimus]", "growth inhibition by drug alone": 0.691},
      {"smiles": "CN(C)CCOc1ccc(-c2nc(-c3ccncc3)c(-c3ccc4c(c3)CC/C4=N\\O)[nH]2)cc1", "growth inhibition by drug alone": -0.788},
      {"smiles": "COc1ccc(CCN2CCN(CCCc3ccccc3)CC2)cc1OC", "growth inhibition by drug alone": -0.612},
      {"smiles": "CNC(=O)c1cc(Oc2ccc(NC(=O)Nc3cc(C(C)(C)C)nn3-c3ccc4ncccc4c3)c(F)c2)ccn1", "note": "[DCC-2036 (Rebastinib)]", "growth inhibition by drug alone": -0.428},
      {"smiles": "CCC(C)(C)C(=O)O[C@H]1C[C@@H](C)C=C2C=C[C@H](C)[C@H](CC[C@@H]3C[C@@H](O)CC(=O)O3)[C@H]21", "note": "[Simvastatin (Zocor)]", "growth inhibition by drug alone": -0.024},
      {"smiles": "CCc1ccc(CCOc2ccc(CC3SC(=O)NC3=O)cc2)nc1", "note": "(stereo not drawn) [Pioglitazone (Actos)]", "growth inhibition by drug alone": -0.391},
      {"smiles": "O=C(O)C(Cc1c[nH]c2ccccc12)N1C(=O)c2ccccc2C1=O", "note": "(stereo not drawn)", "growth inhibition by drug alone": -0.231}
    ]}
  ]
}
